Measured values: PubChem BioAssay
Calls of active or inactive are those of the source.

Test system: not listed separately
Assay: change in splice reporter luminescence, either direction, cell-based, HEK293, spliceosome inhibition project, primary screen (AID 1101);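 note: HEK293 cells carrying a splicing-competent luciferase reporter gene; test concentration not given here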
Conditions: HEK293 splicing luciferase reporter, 24 h, higher = more signal, called active from +8 up or from −8 down

| SMILES | z-score |
| --- | --- |
| CCCC[C@@H](O)C1=C(C)C[C@H]2C(=O)N(Cc3ccccc3)C(=O)[C@H]2[C@H]1CO | 0.0445 (inactive) |
| COCCNC(=O)OCC1CCCC2(CC(OC(=O)NCCc3ccc(F)cc3)CC(CCC(=O)N[C@@H](C)C(=O)OC)O2)O1 (some centres undefined) | -1.09 (inactive) |
| C[N+](C)(C)CCCCCCNC(=O)[C@@H]1C[C@@H]2C(=O)N3CCC[C@H]3C(=O)N2[C@@H]1c1cccc(OCCO)c1 | -0.739 (inactive) |
| CC(C)C[C@@H]1NC(=O)[C@H]2C[C@@H](C(=O)O)[C@@H](c3ccc(O)cc3)N2C1=O | -0.0559 (inactive) |
| O=C1O[C@@H](c2ccccc2)[C@@H](c2ccccc2)N2[C@@H](c3ccccc3OCCO)[C@]3(C(=O)Nc4ccc(C#CCCO)cc43)[C@@H](C(=O)O)[C@H]12 | -2.02 (inactive) |
| CO[C@H]1COC(=O)[C@H](C)COC(=O)CC=C[C@@H](C)[C@H](OC)COC(=O)CC=C[C@@H]1C | 0.0172 (inactive) |
| C=CCC(OC(C)=O)[C@@H]1[C@@H](N(Cc2cc3ccccc3o2)C(=O)Cc2ccc(F)cc2)c2cc(OCCCO)ccc2N1C(=O)Cc1ccc(OC)cc1 (some centres undefined) | -0.844 (inactive) |
| CO[C@@H]1COC(=O)[C@H](C)NC(=O)[C@@H](C)COC(=O)CCC[C@H]1C | 0.494 (inactive) |
| CC(C)(C)OC(=O)CC[C@]1(C(N)=O)COC(c2ccc(OCCCO)cc2)=N1 | -0.337 (inactive) |

Target: Fibroblast growth factor 10 (Homo sapiens) (UniProt O15520)
Sequence (O15520 whole entry, looked up): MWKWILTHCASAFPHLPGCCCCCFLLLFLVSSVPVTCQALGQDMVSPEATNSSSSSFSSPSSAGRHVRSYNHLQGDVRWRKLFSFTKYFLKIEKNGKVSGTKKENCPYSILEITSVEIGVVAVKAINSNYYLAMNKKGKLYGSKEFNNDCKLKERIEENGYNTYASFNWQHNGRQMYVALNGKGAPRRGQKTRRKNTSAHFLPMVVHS
Assay: compounds binding fibroblast growth factor 10 – biochemical, small-molecule microarray, 635 nm fluorescence, primary screen (AID 1102)
Conditions: FGF10 binding, fluorescence 635 nm, higher = more signal

| SMILES | composite z-score |
| --- | --- |
| CCOC(=O)[C@H](Cc1ccccc1)NC(=O)CCC1CC(OC(=O)NCc2ccc3c(c2)OCO3)CC2(CCCC(COC(=O)NCc3cccc(C(F)(F)F)c3)O2)O1 (some centres undefined) | 0.984 |
| CC(=O)OC[C@H]1O[C@@H](ON=C[C@@H](C)[C@H](OCc2ccccc2)C(C)C)[C@H](OC(C)=O)[C@@H](OC(C)=O)[C@@H]1OC(C)=O | -0.167 |
| O=C1[C@H]2[C@H]3[C@H](O)[C@H](O)CC(=NOCc4ccccc4)[C@H]3CC[C@H]2C(=O)N1C[C@@H]1CCCO1 | 0.863 |
| CO[C@@H]1COC(=O)[C@@H]2CCCN2C(=O)[C@@H](C)COC(=O)[C@H](COCc2ccccc2)NC(=O)CC=C[C@H]1C | 0.613 |
| C=C(/C(=C/C[C@H](OC(C)=O)c1ccc(OCCO)cc1)c1cnc2ccccc2c1)C(C)C | 1.49 |
| COC(=O)CC=C[C@@H](C)[C@H](OC)c1ccccc1Br | 0.0042 |
| COc1ccccc1CN1C(=O)c2ccccc2[C@@H](C(=O)NCC(F)(F)F)[C@@H]1c1ccc(CO)cc1 | 0.956 |
| O=C1[C@H]2[C@H]3[C@H](O)[C@H](O)CC(=NO[C@@H]4O[C@H](CO)[C@@H](O)[C@H](O)[C@H]4O)[C@H]3CC[C@H]2C(=O)N1C1CCCCC1 | 0.0041 |
| CC(C)=CCCC(C)=CCON=C1C[C@@H](O)[C@@H](O)[C@@H]2[C@@H]3C(=O)N(C[C@@H]4CCCO4)C(=O)[C@@H]3CC[C@@H]12 | 1.33 |
| C=CC[C@@H]1C=C[C@H](ON=C2c3cc(OC)ccc3O[C@H](c3cccc(OC)c3)[C@H]2O)[C@@H](CO)O1 | 0.0385 |
| CCc1cc2c(nc1CC)CCN(CCC(C)=NOC[C@@H](O)COCc1ccco1)C2 | 0.529 |
| CCN1C(=O)[C@H]2[C@H]3[C@H](O)[C@H](O)CC(=NOC(C)CN4CCCCc5nc(C)c(C)cc54)[C@@H]3CC[C@H]2C1=O (some centres undefined) | 0.471 |
| COCCOC(=O)N1C(=O)[C@@]2(c3cc(C#CC4(O)CCCCCC4)ccc31)[C@H](c1ccc(OCCO)cc1)N1[C@H](c3ccccc3)[C@H](c3ccccc3)OC(=O)[C@H]1[C@@H]2C(=O)NC[C@H](O)c1ccccc1 | 1.18 |
| CC1CC/C=C\[C@H]2OC34C=CCN(C(C)C)C(=O)[C@H]3N(CCCO)C(=O)[C@@H]4C2C(=O)O1 (some centres undefined) | -0.79 |
| CCCNC(=O)OC[C@H]1O[C@H](CCON=CC[C@@H]2C=C[C@H](OC(C)=O)[C@@H](COC(C)=O)O2)C=C[C@@H]1Oc1ccc(OC)cc1 | 0.817 |
| Cc1ccc(S[C@]2(C(=O)O)CC(=O)N(Cc3ccccc3)[C@@H]2c2ccc(CO)cc2I)cc1 | -0.406 |
| CC(=O)C[C@H](O)[C@@H](NC(=O)OC(C)(C)C)C(C)C | -0.456 |
| COC(=O)C1=CCC(c2cccc(Cl)c2)O1 (centres undefined) | 0.044 |
| COCCCNC(=O)[C@@]1(CCS(=O)(=O)c2ccccc2)N=C(c2ccc(OCCCO)cc2)O[C@H]1c1ccccc1 | 1.12 |
| O=C(NN=C1C[C@@H](O)[C@@H](O)[C@@H]2[C@@H]3C(=O)N(c4cccc(Oc5ccccc5)c4)C(=O)[C@@H]3CC[C@@H]12)OCc1ccccc1 | 0.353 |
